19 compounds from PubChem BioAssay (Tox21) can be followed below.

Results filed as inconclusive are left out. Entries that show only a call come without a potency. The source holds several records for some structures; these can differ, active in one and inactive in another. Active and inactive are the calls of the source. Calls follow the shape of the dose curve; as a rule, active = well fitted cell-killing curve with a large enough effect in the repeat runs; inconclusive = weak or mixed curves, or effect the other way; inactive = flat fitted curve, though single readings scatter.
Potency is read from the fitted curve at half-maximal effect.

This test is described as follows: Nuclear factor erythroid 2-related factor 2/antioxidant responsive element (Nrf2/ARE) small molecule agonists: qHTS cell viability counter screen in human keratinocytes (AID 1919968). Also: nearly all actives have a fitted effect of over 55% in size. As to conditions: KeratinoSens HaCaT ARE cells viability, CellTiter-Fluor, 24 h; series mostly up to 92.4 µM. Put shortly: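 Measured as CellTiter-Fluor fluorescence, this readout tracks cytotoxicity in the same wells as the ARE-luciferase screen. HaCaT reporter cells (1,500/well) received compounds after a 5 h pre-incubation and were exposed for 23 h.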
With `CC(=O)O[C@]1(C(C)=O)CC[C@H]2[C@@H]3C[C@H](C)C4=CC(=O)CC[C@]4(C)[C@H]3CC[C@@]21C`, the Potency entry is “inactive”.
For the compound `COC(=O)c1ccc(O)cc1`, the Potency entry is “inactive”.
`CC(=O)CC(C)(C)O`: the Potency result was “inactive”.
To `O=c1[nH]cc(F)c(=O)[nH]1` belongs 5.65 µM (active) and inactive; to `COc1ccc(Cl)cc1C(=O)NCCc1ccc(S(=O)(=O)NC(=O)NC2CCCCC2)cc1`, “inactive”; to `CC(=O)OC/C=C(C)/C=C/C=C(C)/C=C/C1=C(C)CCCC1(C)C`, “inactive”.
As for `CCCCCCCCCCN`, the Potency result was “inactive”.
To `C[C@H]1C[C@H]2[C@@H]3CCC4=CC(=O)C=C[C@]4(C)[C@@]3(F)[C@@H](O)C[C@]2(C)[C@@]1(O)C(=O)CO` belongs “inactive”.
As to `CCCCN(CCCC)CCCC`, the Potency entry is “inactive”.
To `CCCCCCC(C)O` (centres undefined) belongs “inactive”; to `O=[Se](O)O`, “inactive”.
To `Cc1ccc(S(=O)(=O)NCl)cc1` belongs “inactive”; to `CC(=O)O[C@]1(C(C)=O)CC[C@H]2[C@@H]3C=C(Cl)C4=CC(=O)CC[C@]4(C)[C@H]3CC[C@@]21C`, “inactive”.
To `CCC(C)C=O` (centres undefined) belongs “inactive”.
`CC1(C)S[C@@H]2[C@H](NC(=O)[C@H](N)c3ccccc3)C(=O)N2[C@H]1C(=O)O`: the Potency entry was “inactive”.
Then `CC(C)[N+](C)(CCOC(=O)C1c2ccccc2Oc2ccccc21)C(C)C`, with “inactive”.
Turning to `CC(C)(C)NC(=O)[C@H]1CC[C@H]2[C@@H]3CC[C@H]4NC(=O)C=C[C@]4(C)[C@H]3CC[C@]12C`, the Potency entry was “inactive”.
With `Cn1c(=O)c2[nH]cnc2n(C)c1=O`, the Potency result is “inactive”.
For the compound `CCCCC/C=C\C/C=C\CCCCCCCC(=O)O`, the Potency result was “inactive”.
